# From the supplement of paper PMC10849652
# Of roughly 7,900 targets only a part is listed; those with a hit were picked by preference. About 0.6% of all pairs of compound and target were hits. Values without a mark were called inactive.
# Assays:
# Assay in all cases: log2 fold change, soluble protein after heating vs DMSO (PISA); higher = thermal stabilisation; K562 cells, 10 uM, 30 min; active = over 0.2 and 3.5 SD of the protein, either way, in both replicates (recomputed)
# [1] = compound: CS(=O)(=O)c1ccc(-c2cnc(N)c(C(=O)Nc3ccccc3)n2)cc1
# Procedure, shortened: (§1)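 Soluble protein was quantified by TMTpro 16plex LC-MS/MS after channel sums were equalised. It was obtained as the supernatant after 21,000xg for 90 min from pooled aliquots of K562 cells (2×10^6 cells/mL, 10 μM compound, 30 min) heated for 3 min across 48°C-58°C and extracted in PBS with 0.5% NP-40 at 4°C. Thermal stability values are relative to control samples and come from duplicates. They are given as log2 fold changes.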
# [2] = compound: C[C@@H](Oc1cc(-c2cnn(C3CCNCC3)c2)cnc1N)c1c(Cl)ccc(F)c1Cl [crizotinib]
# Procedure, shortened: as §1
# [3] = compound: C[C@@H]1COCCN1C2=NC(=NC(=C2)C3(CC3)S(=O)(=O)C)C4=C5C=CNC5=CC=C4
# Procedure, shortened: as §1
# [4] = compound: C[C@H](C1=CC=C(C=C1)C(=O)NC2=C3C=CNC3=NC=C2)N
# Procedure, shortened: as §1
# [5] = compound: C[C@H](Nc1ncnc2nc[nH]c12)c1cc2cccc(Cl)c2c(=O)n1-c1ccccc1 [duvelisib]
# Procedure, shortened: as §1
# [6] = compound: Cc1cc(Nc2cc(CN3CCOCC3)c3nc(C)c(Cc4ccc(Cl)cc4F)n3n2)n[nH]1 [gandotinib]
# Procedure, shortened: as §1
# [7] = compound: Cc1cc(Nc2cc(N3CCN(C)CC3)nc(Sc3ccc(NC(=O)C4CC4)cc3)n2)n[nH]1 [tozasertib]
# Procedure, shortened: as §1
# [8] = compound: Cc1cc(SCc2sc(-c3ccc(C(F)(F)F)cc3)nc2C)ccc1OCC(=O)O
# Procedure, shortened: as §1
# [9] = compound: Cc1ccc(-n2nc(C(C)(C)C)cc2NC(=O)Nc2ccc(OCCN3CCOCC3)c3ccccc23)cc1 [doramapimod]
# Procedure, shortened: as §1
# [10] = compound: Cc1ccc(C(=O)N(CCCN)[C@@H](c2nc3cc(Cl)ccc3c(=O)n2Cc2ccccc2)C(C)C)cc1 [ispinesib]
# Procedure, shortened: as §1
# Sequence of UniProt P00367 (P00367 whole entry, looked up): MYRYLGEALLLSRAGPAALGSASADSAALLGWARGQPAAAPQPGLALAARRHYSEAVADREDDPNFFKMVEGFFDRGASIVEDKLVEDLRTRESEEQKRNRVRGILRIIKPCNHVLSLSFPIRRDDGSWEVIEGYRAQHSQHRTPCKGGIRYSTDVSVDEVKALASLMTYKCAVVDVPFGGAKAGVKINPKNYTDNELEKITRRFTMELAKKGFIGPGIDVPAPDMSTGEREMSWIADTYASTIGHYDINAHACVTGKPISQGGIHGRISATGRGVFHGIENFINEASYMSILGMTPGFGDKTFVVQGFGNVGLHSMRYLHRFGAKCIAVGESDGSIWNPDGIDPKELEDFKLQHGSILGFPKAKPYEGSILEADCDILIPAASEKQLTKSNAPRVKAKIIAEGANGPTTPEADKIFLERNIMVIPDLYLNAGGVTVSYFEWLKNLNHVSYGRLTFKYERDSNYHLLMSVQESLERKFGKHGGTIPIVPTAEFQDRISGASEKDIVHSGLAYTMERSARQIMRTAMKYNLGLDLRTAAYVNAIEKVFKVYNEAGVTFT
# Sequence of UniProt Q8WUI4 (Q8WUI4 whole entry, looked up): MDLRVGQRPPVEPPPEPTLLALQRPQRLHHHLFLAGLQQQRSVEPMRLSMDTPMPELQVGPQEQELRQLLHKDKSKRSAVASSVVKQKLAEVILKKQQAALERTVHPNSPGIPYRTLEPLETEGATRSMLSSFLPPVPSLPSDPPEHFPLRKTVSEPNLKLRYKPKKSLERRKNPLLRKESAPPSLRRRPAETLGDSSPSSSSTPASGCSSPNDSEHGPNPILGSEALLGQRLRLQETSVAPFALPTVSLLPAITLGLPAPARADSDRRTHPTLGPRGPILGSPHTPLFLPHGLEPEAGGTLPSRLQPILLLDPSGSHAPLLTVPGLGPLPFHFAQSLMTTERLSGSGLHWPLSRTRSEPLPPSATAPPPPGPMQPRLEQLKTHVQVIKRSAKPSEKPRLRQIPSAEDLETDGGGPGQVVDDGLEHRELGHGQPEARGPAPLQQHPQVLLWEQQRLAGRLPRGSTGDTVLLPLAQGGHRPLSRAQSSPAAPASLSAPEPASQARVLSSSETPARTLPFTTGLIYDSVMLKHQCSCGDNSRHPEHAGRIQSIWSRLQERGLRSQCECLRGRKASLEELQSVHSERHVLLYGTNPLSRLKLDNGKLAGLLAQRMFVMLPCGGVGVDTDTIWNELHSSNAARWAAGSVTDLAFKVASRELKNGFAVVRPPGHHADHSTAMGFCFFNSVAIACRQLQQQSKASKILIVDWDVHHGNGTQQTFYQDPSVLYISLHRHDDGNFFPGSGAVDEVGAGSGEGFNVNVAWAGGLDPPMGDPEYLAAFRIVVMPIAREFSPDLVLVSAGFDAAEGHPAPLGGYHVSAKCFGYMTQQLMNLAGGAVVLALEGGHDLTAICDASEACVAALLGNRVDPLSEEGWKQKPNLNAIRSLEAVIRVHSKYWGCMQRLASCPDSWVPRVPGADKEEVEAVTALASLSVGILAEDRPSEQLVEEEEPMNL
# Sequence of UniProt P30519 (P30519 whole entry, looked up): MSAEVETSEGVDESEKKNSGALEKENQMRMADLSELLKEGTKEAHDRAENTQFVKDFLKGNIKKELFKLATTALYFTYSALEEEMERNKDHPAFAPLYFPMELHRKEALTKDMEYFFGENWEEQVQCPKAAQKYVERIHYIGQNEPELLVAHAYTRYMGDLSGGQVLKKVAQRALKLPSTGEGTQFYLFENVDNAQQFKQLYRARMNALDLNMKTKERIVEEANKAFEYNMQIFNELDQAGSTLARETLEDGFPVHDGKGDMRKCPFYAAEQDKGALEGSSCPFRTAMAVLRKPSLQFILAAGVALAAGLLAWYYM
# Sequence of UniProt Q86VS8 (Q86VS8 whole entry, looked up): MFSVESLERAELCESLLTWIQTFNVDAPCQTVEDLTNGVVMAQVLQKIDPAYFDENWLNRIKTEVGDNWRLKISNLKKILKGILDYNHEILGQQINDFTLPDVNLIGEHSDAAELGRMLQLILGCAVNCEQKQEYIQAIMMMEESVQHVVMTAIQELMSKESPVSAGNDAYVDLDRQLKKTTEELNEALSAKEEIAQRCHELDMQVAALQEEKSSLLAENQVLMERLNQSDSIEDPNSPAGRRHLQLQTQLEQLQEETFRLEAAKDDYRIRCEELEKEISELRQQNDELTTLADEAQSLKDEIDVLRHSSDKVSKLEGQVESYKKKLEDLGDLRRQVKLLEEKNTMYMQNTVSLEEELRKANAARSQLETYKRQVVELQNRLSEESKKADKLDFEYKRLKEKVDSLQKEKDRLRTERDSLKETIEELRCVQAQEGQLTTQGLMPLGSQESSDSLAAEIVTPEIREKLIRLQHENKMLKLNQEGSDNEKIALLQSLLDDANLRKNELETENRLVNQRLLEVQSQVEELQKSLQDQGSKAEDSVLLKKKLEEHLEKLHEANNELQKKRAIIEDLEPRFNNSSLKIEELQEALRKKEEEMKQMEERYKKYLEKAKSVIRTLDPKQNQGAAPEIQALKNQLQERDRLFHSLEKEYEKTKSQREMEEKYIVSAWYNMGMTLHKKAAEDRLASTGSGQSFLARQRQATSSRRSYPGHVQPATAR
# Sequence of UniProt P31150 (P31150 whole entry, looked up): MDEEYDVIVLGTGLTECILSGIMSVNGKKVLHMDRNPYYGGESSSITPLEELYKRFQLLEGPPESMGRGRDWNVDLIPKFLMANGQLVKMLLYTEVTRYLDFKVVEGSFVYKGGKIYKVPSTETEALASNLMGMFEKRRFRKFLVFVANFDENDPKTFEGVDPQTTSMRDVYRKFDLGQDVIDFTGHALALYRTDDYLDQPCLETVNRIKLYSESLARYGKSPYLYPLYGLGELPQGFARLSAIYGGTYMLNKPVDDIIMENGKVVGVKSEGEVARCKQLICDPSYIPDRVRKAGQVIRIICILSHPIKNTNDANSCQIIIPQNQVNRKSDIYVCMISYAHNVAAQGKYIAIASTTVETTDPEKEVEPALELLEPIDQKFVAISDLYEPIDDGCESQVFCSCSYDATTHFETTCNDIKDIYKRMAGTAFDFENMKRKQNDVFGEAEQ
# Sequence of UniProt Q7Z4H3 (Q7Z4H3 whole entry, looked up): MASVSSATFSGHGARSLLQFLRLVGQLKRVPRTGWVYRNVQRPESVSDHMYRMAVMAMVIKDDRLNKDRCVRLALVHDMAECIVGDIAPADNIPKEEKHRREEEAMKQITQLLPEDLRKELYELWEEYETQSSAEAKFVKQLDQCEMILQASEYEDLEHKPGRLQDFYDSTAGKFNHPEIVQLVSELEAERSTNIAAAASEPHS
# Sequence of UniProt P22830 (P22830 whole entry, looked up): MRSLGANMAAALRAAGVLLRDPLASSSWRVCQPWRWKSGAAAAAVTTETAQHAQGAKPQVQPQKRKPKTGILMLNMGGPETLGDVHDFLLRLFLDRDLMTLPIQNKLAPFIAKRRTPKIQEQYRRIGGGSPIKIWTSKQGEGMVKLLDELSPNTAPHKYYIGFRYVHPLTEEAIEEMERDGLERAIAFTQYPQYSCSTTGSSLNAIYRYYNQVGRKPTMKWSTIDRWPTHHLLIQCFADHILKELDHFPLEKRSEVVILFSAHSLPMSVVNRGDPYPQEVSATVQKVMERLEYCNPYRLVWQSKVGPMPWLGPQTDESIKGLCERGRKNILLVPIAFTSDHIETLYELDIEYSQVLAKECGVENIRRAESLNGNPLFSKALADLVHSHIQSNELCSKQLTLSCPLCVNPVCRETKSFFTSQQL
# Sequence of UniProt Q92522 (Q92522 whole entry, looked up): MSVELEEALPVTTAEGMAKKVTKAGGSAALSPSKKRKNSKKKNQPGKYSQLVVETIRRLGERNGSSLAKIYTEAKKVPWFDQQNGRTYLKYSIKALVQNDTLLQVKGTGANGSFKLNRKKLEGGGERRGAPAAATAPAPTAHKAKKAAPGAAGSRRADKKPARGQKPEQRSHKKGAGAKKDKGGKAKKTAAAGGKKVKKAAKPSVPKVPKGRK
# Sequence of UniProt O43824 (O43824 whole entry, looked up): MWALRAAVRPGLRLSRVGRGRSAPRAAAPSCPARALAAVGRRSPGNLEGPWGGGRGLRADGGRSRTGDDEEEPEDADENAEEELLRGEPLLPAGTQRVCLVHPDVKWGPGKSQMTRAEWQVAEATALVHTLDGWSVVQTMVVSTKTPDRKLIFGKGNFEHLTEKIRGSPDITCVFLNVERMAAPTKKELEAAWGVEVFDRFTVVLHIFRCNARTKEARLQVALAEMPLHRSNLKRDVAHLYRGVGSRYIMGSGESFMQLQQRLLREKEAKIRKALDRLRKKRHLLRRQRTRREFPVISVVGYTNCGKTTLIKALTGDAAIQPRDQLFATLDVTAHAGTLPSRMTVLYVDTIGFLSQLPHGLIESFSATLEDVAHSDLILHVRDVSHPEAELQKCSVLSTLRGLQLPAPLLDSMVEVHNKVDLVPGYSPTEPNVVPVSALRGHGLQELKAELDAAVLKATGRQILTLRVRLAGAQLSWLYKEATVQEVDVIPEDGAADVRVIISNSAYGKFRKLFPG
# Sequence of UniProt P08754 (P08754 whole entry, looked up): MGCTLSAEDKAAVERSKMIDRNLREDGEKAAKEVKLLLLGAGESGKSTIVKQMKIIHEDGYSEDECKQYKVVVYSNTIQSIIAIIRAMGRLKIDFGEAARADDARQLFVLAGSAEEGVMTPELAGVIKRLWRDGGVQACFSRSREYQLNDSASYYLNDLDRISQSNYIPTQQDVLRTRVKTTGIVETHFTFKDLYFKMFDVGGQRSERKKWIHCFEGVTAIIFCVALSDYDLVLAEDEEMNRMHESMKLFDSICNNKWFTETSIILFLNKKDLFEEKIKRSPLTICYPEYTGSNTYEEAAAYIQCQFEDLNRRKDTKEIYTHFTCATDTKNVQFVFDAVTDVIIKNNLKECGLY
# Sequence of UniProt Q8NB37 (Q8NB37 whole entry, looked up): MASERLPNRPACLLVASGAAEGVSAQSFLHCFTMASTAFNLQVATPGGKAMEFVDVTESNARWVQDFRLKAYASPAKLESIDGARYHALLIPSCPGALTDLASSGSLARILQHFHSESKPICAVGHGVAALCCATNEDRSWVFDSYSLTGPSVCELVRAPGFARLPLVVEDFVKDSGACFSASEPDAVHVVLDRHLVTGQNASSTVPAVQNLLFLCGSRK
Target,log2 fold change [1],log2 fold change [2],log2 fold change [3],log2 fold change [4],log2 fold change [5],log2 fold change [6],log2 fold change [7],log2 fold change [8],log2 fold change [9],log2 fold change [10]
HMGN1 (UniProt P05114),-0.067,0.055,-0.034,0.058,-0.045,0.094,0.015,-0.027,0.013,-0.042
GTPBP6 (UniProt O43824),-0.002,0.012,0.197,-0.066,-0.002,0.003,0.087,-0.006,0.06,0.076
HDDC2 (UniProt Q7Z4H3),0.044,-0.058,0.106,-0.103,0.04,0.032,0.026,0.024,0.031,0.228
HSPA8 (UniProt E9PK54),-0.05,-0.023,-0.272,0.334,-0.05,0.01,0.033,0.088,0.143,0.012
HDAC7 isoform 5 (UniProt Q8WUI4),-0.027,-0.013,0.016,-0.281 (active),0.008,0.011,-0.03,0.028,-0.018,0.185
HOOK3 (UniProt Q86VS8),-0.042,-0.123,-0.05,0.036,0.05,-0.067,0.037,0.033,0.019,-0.199
GLUD1 (UniProt P00367),0.16,-0.016,0.058,0.005,0.006,0.141,-0.071,-0.057,0.048,-0.048
FECH isoform 2 (UniProt P22830),0.527,0.021,0.161,-0.12,0.263,0.178,0.162,0.029,0.071,-0.37
GNAI3 (UniProt P08754),0.121,0.103,-0.122,0.003,0.002,0.039,-0.023,-0.014,0.036,-0.008
GATD1 (UniProt Q8NB37),-0.026,0.023,-0.256,0.012,0.124,0.052,-0.075,0.033,0.163,-0.005
GATA1 (UniProt P15976),0.03,0.16,-0.032,0.046,-0.061,0.112,0.031,-0.071,0.017,-0.063
GDI1 (UniProt P31150),0.018,0.026,0.061,-0.054,0.014,-0.049,0.004,-0.009,-0.027,0.084
FUBP3 (UniProt Q96I24),-0.076,-0.046,-0.083,0.065,-0.002,-0.106,-0.028,0.013,-0.025,-0.049
H1FX (UniProt Q92522),-0.175,0.091,-0.524,0.432,-0.143,0.13,0.029,0.021,0.188,-0.016
HMOX2 (UniProt P30519),0.07,-0.03,0.022,0.008,0.011,0.017,-0.007,0.041,0.062,-0.028
